In the supplement of paper PMC9262897, “Low-cost anti-mycobacterial drug discovery using engineered E. coli” (Nature Communications, 2022):
Counter-ions that a name gives are not always drawn. ± gives the standard deviation of the averaged measurements.

Legend:
Test in all cases: growth (OD600 after 10 h); higher = more growth (less inhibition)
[1] = test system: E. coli TESEC Alr+ wild-type control; details: compound 0.1 mM; raw OD600 reference: median of DMSO wells 0.241, cell-free background 0.041
Protocol: (§1)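 TESEC Mtb Alr E. coli, or the Alr+ wild-type control, in 384-well plates with Prestwick library compounds at 0.1 mM and 1% DMSO, across arabinose induction levels of 1E3 to 1E7 nM. Growth is read as OD600 after 10 h at 37 °C in triplicate biological replicates.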

E. coli TESEC Mtb Alr [2] = details: compound 0.1 mM
Protocol: as §1

E. coli TESEC Mtb Asd = details: compound 0.1 mM
Protocol: (§2)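 TESEC E. coli strains in which the native enzyme is deleted and replaced by arabinose-inducible Mtb Asd, DapB, CysH or TrpD, each grown in its selective medium. Strains were screened against the Prestwick library at 0.1 mM and 1% DMSO in 384-well format at low and high arabinose induction. Growth is read as OD600 after 10 h in triplicate.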

E. coli TESEC Mtb DapB = details: compound 0.1 mM
Protocol: as §2

E. coli TESEC Mtb Alr [3] = details: compound 0.1 mM; remark: listed apart in the source
Protocol: (§3)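 TESEC Mtb Alr E. coli (ΔaraC ΔtolC ΔentC Δalr ΔdadX, arabinose-inducible Mtb Alr) or the Alr+ wild-type control strain, grown in defined M9-fructose medium without D-alanine in 96-well plates with Prestwick library compounds at 0.1 mM and 1% DMSO. Low Alr induction is 0.1 µM arabinose and high induction is 10 mM arabinose.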

[4] = test system: E. coli TESEC Alr+ wild-type control; details: compound 0.1 mM; raw OD600 reference: median of DMSO wells 0.49, cell-free background 0.052
Protocol: as §3

[5] = arabinose 1000 nM, raw OD600 reference: median of DMSO wells 0.294, cell-free background 0.041
[6] = arabinose 10000 nM, raw OD600 reference: median of DMSO wells 0.264, cell-free background 0.041
[7] = arabinose 100000 nM, raw OD600 reference: median of DMSO wells 0.201, cell-free background 0.041
[8] = arabinose 1000000 nM, raw OD600 reference: median of DMSO wells 0.193, cell-free background 0.041
[9] = arabinose 10000000 nM, raw OD600 reference: median of DMSO wells 0.146, cell-free background 0.041
[10] = arabinose induction (level): High, raw OD600 reference: median of DMSO wells 0.331, cell-free background 0.041
[11] = arabinose induction (level): Low, raw OD600 reference: median of DMSO wells 0.417, cell-free background 0.041
[12] = arabinose induction (level): High, raw OD600 reference: median of DMSO wells […], cell-free background 0.041
[13] = arabinose induction (level): Low, raw OD600 reference: median of DMSO wells 0.227, cell-free background 0.041
[14] = arabinose 100 nM, raw OD600 reference: median of DMSO wells 0.413, cell-free background 0.052
[15] = arabinose 10000000 nM, raw OD600 reference: median of DMSO wells […], cell-free background 0.052

| Structure (SMILES) | growth [1] | growth (E. coli TESEC Mtb Alr [2]; [5]) | growth (E. coli TESEC Mtb Alr [2]; [6]) | growth (E. coli TESEC Mtb Alr [2]; [7]) | growth (E. coli TESEC Mtb Alr [2]; [8]) | growth (E. coli TESEC Mtb Alr [2]; [9]) | growth (E. coli TESEC Mtb Asd; [10]) | growth (E. coli TESEC Mtb Asd; [11]) | growth (E. coli TESEC Mtb DapB; [12]) | growth (E. coli TESEC Mtb DapB; [13]) | growth (E. coli TESEC Mtb Alr [3]; [14]) | growth (E. coli TESEC Mtb Alr [3]; [15]) | growth [4] |
| --- | --- | --- | --- | --- | --- | --- | --- | --- | --- | --- | --- | --- | --- |
| CCn1cc(C(=O)O)c(=O)c2cc3c(cc21)OCO3 [Oxolinic acid] | 0.0726 ± 0.0019 | 0.05577 ± 0.00049 | 0.0509 ± 0.00026 | 0.0646 ± 0.0014 | 0.0934 ± 0.0036 | 0.123 ± 0.0027 | 0.156 ± 0.011 | 0.149 ± 0.011 | 0.194 ± 0.0098 | 0.208 ± 0.054 | 0.0698 ± 0.0013 | 0.0582 ± 0.0011 | – |
| COc1ccc(CN2CCNCC2)c(OC)c1OC [Trimetazidine dihydrochloride] | 0.228 ± 0.0052 | 0.3105 ± 0.0026 | 0.268 ± 0.0047 | 0.23 ± 0.024 | 0.172 ± 0.0071 | 0.162 ± 0.0046 | 0.301 ± 0.068 | 0.307 ± 0.11 | – | – | 0.409 ± 0.014 | 0.33 ± 0.019 | – |
| CN1[C@@H]2C[C@@H](OC(=O)[C@H](CO)c3ccccc3)C[C@H]1[C@@H]1O[C@@H]12 [Scopolamine hydrochloride] | 0.252 ± 0.0082 | 0.321 ± 0.023 | 0.292 ± 0.011 | 0.207 ± 0.012 | 0.182 ± 0.0041 | 0.157 ± 0.0084 | 0.469 ± 0.011 | 0.453 ± 0.025 | – | – | 0.408 ± 0.016 | 0.36 ± 0.01 | – |
| C[N+]1(C)CCOC(O)(c2ccc(-c3ccc(C4(O)C[N+](C)(C)CCO4)cc3)cc2)C1 (stereo unspecified) [Hemicholinium bromide] | 0.227 ± 0.013 | 0.298 ± 0.02 | 0.276 ± 0.0044 | 0.229 ± 0.025 | 0.1741 ± 0.00078 | 0.195 ± 0.0053 | 0.352 ± 0.026 | 0.281 ± 0.069 | – | – | 0.403 ± 0.0081 | 0.397 ± 0.015 | – |
| OC(c1ccccc1)(c1ccccc1)C1CCNCC1 [Azacyclonol] | 0.222 ± 0.014 | 0.294 ± 0.011 | 0.269 ± 0.0093 | 0.2264 ± 0.00067 | 0.166 ± 0.0076 | 0.136 ± 0.0054 | 0.296 ± 0.07 | 0.442 ± 0.019 | – | – | 0.412 ± 0.011 | 0.333 ± 0.035 | 0.523 ± 0.032 |
| CC(C)C[C@H](CN)CC(=O)O [Pregabalin] | 0.239 ± 0.015 | 0.291 ± 0.0063 | 0.273 ± 0.013 | 0.178 ± 0.022 | 0.223 ± 0.015 | 0.134 ± 0.0081 | 0.28 ± 0.062 | 0.406 ± 0.038 | – | – | 0.41 ± 0.01 | 0.306 ± 0.013 | 0.614 ± 0.019 |
| NC(=O)CN1CCCC1=O [Piracetam] | 0.245 ± 0.0091 | 0.299 ± 0.0073 | 0.27 ± 0.0054 | 0.224 ± 0.034 | 0.184 ± 0.0072 | 0.15 ± 0.0043 | 0.302 ± 0.06 | 0.325 ± 0.092 | – | – | 0.415 ± 0.011 | 0.346 ± 0.018 | – |
| C=CCN1CC[C@]23c4c5ccc(O)c4O[C@H]2C(=O)CC[C@@]3(O)[C@H]1C5 [Naloxone hydrochloride] | 0.244 ± 0.012 | 0.266 ± 0.026 | 0.27 ± 0.016 | 0.192 ± 0.021 | 0.178 ± 0.0076 | 0.137 ± 0.0051 | 0.295 ± 0.066 | 0.498 ± 0.028 | 0.202 ± 0.0047 | 0.255 ± 0.059 | 0.419 ± 0.0087 | 0.317 ± 0.026 | – |
| O=[N+]([O-])O[C@@H]1CO[C@H]2[C@@H]1OC[C@@H]2O [Isosorbide mononitrate] | 0.24 ± 0.0084 | 0.292 ± 0.0083 | 0.261 ± 0.018 | 0.198 ± 0.035 | 0.209 ± 0.018 | 0.136 ± 0.0044 | 0.255 ± 0.084 | 0.345 ± 0.017 | – | – | 0.4231 ± 0.0041 | 0.324 ± 0.012 | – |
| CCCN1C[C@H](CSC)C[C@@H]2c3cccc4[nH]cc(c34)C[C@H]21 [Pergolide mesylate] | 0.2 ± 0.0044 | 0.254 ± 0.014 | 0.252 ± 0.0036 | 0.185 ± 0.0061 | 0.161 ± 0.0045 | 0.156 ± 0.0071 | 0.314 ± 0.05 | 0.425 ± 0.015 | – | – | 0.426 ± 0.018 | 0.345 ± 0.019 | 0.529 ± 0.017 |
| c1ccc2nc(N3CCNCC3)ccc2c1 [Quipazine dimaleate salt] | 0.232 ± 0.008 | 0.298 ± 0.016 | 0.25 ± 0.0049 | 0.212 ± 0.04 | 0.177 ± 0.0045 | 0.148 ± 0.0043 | 0.223 ± 0.013 | 0.257 ± 0.015 | – | – | 0.402 ± 0.0069 | 0.371 ± 0.02 | 0.47 ± 0.0099 |
| C[C@@H]1O[C@@H](O[C@@H]2C=C3CC[C@@H]4[C@H](CC[C@]5(C)[C@@H](c6ccc(=O)oc6)CC[C@]45O)[C@@]3(C)CC2)[C@H](O)[C@H](O)[C@H]1O [Proscillaridin A] | 0.182 ± 0.0085 | 0.247 ± 0.0077 | 0.256 ± 0.016 | 0.13 ± 0.0072 | 0.108 ± 0.0053 | 0.134 ± 0.0043 | 0.117 ± 0.0017 | 0.234 ± 0.021 | – | – | 0.405 ± 0.009 | 0.267 ± 0.0065 | 0.626 ± 0.018 |
| CCCC(C)C1(CC)C(=O)NC(=O)NC1=O (stereo unspecified) [Pentobarbital] | 0.233 ± 0.0093 | 0.279 ± 0.016 | 0.255 ± 0.013 | 0.233 ± 0.019 | 0.203 ± 0.011 | 0.143 ± 0.0092 | 0.451 ± 0.018 | 0.399 ± 0.087 | – | – | 0.4 ± 0.018 | 0.369 ± 0.0053 | 0.432 ± 0.011 |
| CCC(=O)O[C@H]1CC[C@H]2[C@@H]3CCC4=CC(=O)CC[C@]4(C)[C@H]3CC[C@]12C [Testosterone propionate] | 0.157 ± 0.016 | 0.145 ± 0.0086 | 0.261 ± 0.0051 | 0.12 ± 0.0075 | 0.107 ± 0.0037 | 0.117 ± 0.015 | 0.336 ± 0.065 | 0.454 ± 0.04 | – | – | 0.269 ± 0.18 | 0.148 ± 0.025 | 0.351 ± 0.039 |
